Measurements published in PubChem BioAssay (EPA / NIEHS).
Where “and” joins values, the source holds several entries; their conditions need not be identical. Equal entries are not always repeated. Results filed as inconclusive are left out. The source holds several records for some structures; these can differ, active in one and inactive in another. Calls of active or inactive are those of the source. The calls were made as follows: active = hit-call score of the fitted dose curve at least 0.9, where 1 is the maximum; inconclusive = response in the unintended direction; inactive = score below 0.9.

Test system: not listed separately
Experiment: ATG_XTT_Cytotoxicity: Cytotoxicity Assessment in the Attagene TRANS-FACTORIAL HepG2 Assay (AID 2283584);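 as to AC50: XTT signal for cell number as viability in transfected HepG2 cells; cells exposed to compound for 24 h before reading; active means loss of viability signal versus DMSO baseline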
Summary of the method: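 24 h chemical exposure of reporter-transfected HepG2; XTT signal loss vs DMSO indicates cytotoxicity.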

Row | Compound | outcome | AC50
1 | CCCCCCCCC(=O)NCc1ccc(O)c(OC)c1 | inactive | 
2 | CN(CCCC(=O)c1cccnc1)N=O | inactive | 
3 | O=CC=O | inactive | 
4 | COP(=O)(OC)OC | inactive | 
5 | N#CCCO | inactive | 
6 | CCN(CC)C(=O)Cl | inactive | 
7 | CC1CN1P(=O)(N1CC1C)N1CC1C (stereo not given) | inactive | 
8 | CC(C)C1CCC(Cc2ccc(Cl)cc2)C1(O)Cn1cncn1 (stereo not given) | inactive | 33.2 µM (active)
9 | CCCCCCCCSC(=O)Oc1cc(Cl)nnc1-c1ccccc1 | inactive | 
10 | O=C(O)Cc1ccccc1 | inactive | 
11 | CC(C)c1cccc(C(C)C)c1O | inactive | 
12 | O=C1CCCN1 | inactive | 
13 | Nc1ccc(-c2ccc(N)c(Cl)c2)cc1Cl | inactive | 

Test system: not listed separately
Experiment: TOX21_p53_BLA_p2_viability: Viability Assessment in the Tox21 HCT-116 p53 Agonism Beta-lactamase Assay, Phase 2 (AID 2283591);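 also: compound exposure lasted 16 h at 37 °C; actives lower the ATP signal meaning cytotoxicity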
Summary of the method: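 HCT116 p53-bla cells, 4000/well, dosed after 5 h plating (217-fold dilution of DMSO stocks) and incubated 16 h at 37C. Viability taken as cellular ATP by CellTiter-Glo luminescence after 30 min RT; signal loss marks cytotoxicity.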

Row | Compound | AC50 | outcome
14 | CC(C)(c1ccc(OCC2CO2)cc1)c1ccc(OCC2CO2)cc1 (stereo not given) | 68.3 µM (active) | inactive
15 | COP(=S)(OC)Oc1ccc(S(=O)(=O)N(C)C)cc1 |  | inactive
16 | CC(C)CCCCCCOC(=O)c1ccccc1C(=O)OCCCCCCC(C)C |  | inactive
17 | C=CC#N |  | inactive
18 | O=C1C(Cl)=C(Cl)C(=O)c2ccccc21 | 15 µM (active) | inactive
19 | C(=NC1CCCCC1)=NC1CCCCC1 |  | inactive
20 | C[C@H]1CCCC(=O)CCC/C=C/c2cc(O)cc(O)c2C(=O)O1 |  | inactive
21 | O=C/C=C/c1ccccc1 |  | inactive
22 | CCNc1nc(NC(C)(C)C)nc(SC)n1 |  | inactive
23 | COP(=O)(OC)OC |  | inactive
24 | CC(C)C1CCC(Cc2ccc(Cl)cc2)C1(O)Cn1cncn1 (stereo not given) | 53.1 µM (active) | 
25 | CCCCCCCCSC(=O)Oc1cc(Cl)nnc1-c1ccccc1 |  | inactive
26 | CC(C)c1cccc(C(C)C)c1O |  | inactive
27 | Nc1ccc(-c2ccc(N)c(Cl)c2)cc1Cl |  | inactive

Target: Cellular tumor antigen p53 (Homo sapiens) (UniProt P04637)
Experiment: TOX21_p53_BLA_p2_ratio: Tox21 HCT-116 p53 Agonism Beta-lactamase Assay, Ratio, Phase 2 (AID 2283592)
Summary of the method: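 Human colon HCT116 cells with an inducible p53 beta-lactamase reporter are exposed to test chemicals for 16 h at 37C. Reporter induction is read as the 460/530 nm emission ratio after CCF4-AM loading, normalized to DMSO.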

Sequence of Cellular tumor antigen p53 (Homo sapiens) (P04637 whole entry, looked up): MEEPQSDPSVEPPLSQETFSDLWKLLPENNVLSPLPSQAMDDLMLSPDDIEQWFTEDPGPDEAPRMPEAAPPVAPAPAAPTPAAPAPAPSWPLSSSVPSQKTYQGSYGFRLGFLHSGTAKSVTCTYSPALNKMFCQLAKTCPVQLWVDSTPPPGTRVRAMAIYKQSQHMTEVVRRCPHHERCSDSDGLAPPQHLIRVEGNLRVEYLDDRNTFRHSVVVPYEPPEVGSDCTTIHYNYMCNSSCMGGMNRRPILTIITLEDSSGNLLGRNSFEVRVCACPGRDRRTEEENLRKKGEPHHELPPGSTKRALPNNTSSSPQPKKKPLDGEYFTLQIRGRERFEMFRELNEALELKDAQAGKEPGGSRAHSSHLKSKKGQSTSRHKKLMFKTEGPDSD

Row | Compound | outcome | AC50
28 | CC(C)(c1ccc(OCC2CO2)cc1)c1ccc(OCC2CO2)cc1 (stereo not given) | inactive | 
29 | COP(=S)(OC)Oc1ccc(S(=O)(=O)N(C)C)cc1 | inactive | 
30 | CC(C)CCCCCCOC(=O)c1ccccc1C(=O)OCCCCCCC(C)C | inactive | 
31 | C=CC#N | inactive | 
32 | O=C1C(Cl)=C(Cl)C(=O)c2ccccc21 | inactive | 
33 | C(=NC1CCCCC1)=NC1CCCCC1 | inactive | 
34 | C[C@H]1CCCC(=O)CCC/C=C/c2cc(O)cc(O)c2C(=O)O1 | inactive | 11.7 µM (active)
35 | O=C/C=C/c1ccccc1 | inactive | 
36 | CCNc1nc(NC(C)(C)C)nc(SC)n1 | inactive | 
37 | COP(=O)(OC)OC | inactive | 
38 | CC(C)C1CCC(Cc2ccc(Cl)cc2)C1(O)Cn1cncn1 (stereo not given) |  | 67.8 µM (active)
39 | CCCCCCCCSC(=O)Oc1cc(Cl)nnc1-c1ccccc1 | inactive | 
40 | CC(C)c1cccc(C(C)C)c1O | inactive | 
41 | Nc1ccc(-c2ccc(N)c(Cl)c2)cc1Cl |  | 14.4 µM (active) and 13.7 µM (active) and 16.7 µM (active)
